Consider 39 compounds from PubChem BioAssay (NCI).

Where “and” joins values, the source holds several entries; their conditions need not be identical. Identical values can stand only once. Compounds without any hit were thinned out: in the full panel of roughly 83,000, 20% have a hit.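 Interpretation: 100, growth as untreated; towards 0, rising growth inhibition; 0, no net growth; 0 to -100, cell death. Compounds scoring below 10 were considered active.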 A number with no mark means an inactive call.

The test system of the first test is NCI-H322M lung. Briefly: NCI-60 one-dose screen, 48 h (100 = growth as untreated, 0 = no growth, -100 = all killed). Conditions: 10 µM. The method, then: Growth inhibition of the NCI-H322M human Non-Small Cell Lung tumor cell line is measured as a screen for anti-cancer activity. Cells are grown in 96 well plates and exposed to the test compound for 48 hours. Compounds are tested at a single concentration, which is 10^-5 M for most compounds. The reported endpoint is percent growth (GI% or GIPRCNT), where numbers from 0 - 100% represent growth inhibition, and numbers from -100% - 0 represent cell death. For example, a value of 40 represents 60% growth inhibition. A value of 0 means no net growth occurred over the course of the experiment. A value of -40 indicates 40% of cells at the beginning of the experiment died by the end of the experiment. A value of -100 means all cells are dead at the end of the experiment.
NCI-60 Human Tumor Cell Lines Screen was performed using the standard one-dose NCI protocol, which is described in more detail at https://dtp.cancer.gov/discovery_development/nci-60/default.htm.
Compounds with GIPRCNT values below 10 were considered active. Activity score was based on GIPRCNT using the following formula: […]
Score is 0 for GIPRCNT values of 100 or above, 50 for GIPRCNT values of 0, and 100 for GIPRCNT values of -100.
Take `CS/C(=C\c1ccc(C(=O)c2ccc(C)cc2)n1C)S(C)=O` (stereo not given): the growth is 98%.

The test is the same for the next values; noted with them: 10 µM unless noted.
Take `CC(=O)/C(N=Nc1ccc(S(=O)(=O)c2ccc(N=N/C(C(C)=O)=C(/C)O)cc2)cc1)=C(\C)O`: the growth is 106%.

With `Cc1cccc(Cl)c1N`, the growth is 127%. Still for that read-out and setting: in the case of `O=C(c1ccccc1)C1(Br)CCCCC1` it was 93.4%; in that of `O=C1C=CC(=O)N1Cc1ccco1`, 85.1%. On to `CCCC(=O)OCC(COC(=O)CCC)OC(=O)CCC`, for which the growth is 93.9%. Turning to `Nc1ccccc1SC(CC(=O)c1ccccc1)c1cccc([N+](=O)[O-])c1` (stereo not given), the growth was 113% and 96.1%.

Turning to `C(#CCN1CCOCC1)CCCN1CCOCC1`, the growth was 119% and 99%.

In the case of `CCn1c2ccc(N(C)C)cc2c2cc(N(C)C)ccc21`, the growth is 95.2%. Same read-out and setting: next, `O=C1c2ccccc2CN1c1ccccc1`: 107%. `COc1ccc2oc3cc(NCCN(C)C)ccc3c(=O)c2c1`: the growth is 76.5%. Regarding `C/C(CC(C)C)=N/NC(N)=S`, the growth is 96.9%. On to `O=C(/C=C/C=C/c1ccc2c(c1)OCO2)N1CCCCC1`, for which the growth is 101% and 113%. The same measure, in the same setting: in the case of `COc1ccc(-n2[nH]c3c(cnc4ccccc43)c2=O)cc1` it was 93.2% and 101%; in that of `Cc1c(Cl)c(C)c(Cc2c(C)c(Cl)c(C)c(Cl)c2O)c(O)c1Cl`, 16.1%.

For `O=C(c1ccncc1)c1c(Cc2ccccc2)ccc2ccccc12`, the growth was 74.2%. Consider `CNc1ccc(Cl)cc1S(=O)(=O)c1ccccc1[N+](=O)[O-]`, for which the growth is 89.1% and 91%. The same measure, in the same setting: next, `CCN(CC)CCNC(=O)c1ccc(NCN2C(=O)NC(c3ccccc3)(c3ccccc3)C2=O)cc1`: 112% and 106%; `CN(C=O)c1ccccc1`: 98.5%.

As to `COC(=O)c1nc(=S)[nH]c(C(=O)OC)c1C(=O)c1ccc(OC)cc1`, the growth is 104%. On the same count and under the same terms, next, `COc1ccc2nccc(Cl)c2c1`: 97.1%. The same measure, in the same setting: next, `O=[N+]([O-])c1cccc(N=Cc2ccccc2)c1`: 113%; `CC1=CC(=O)c2cccc(NC3=NCCO3)c21`: 99.4%; `Cc1ccc2cccc([N+](=O)[O-])c2n1`: 110% and 90.5%.

Take `O=C(N=C1C(=O)C2(CCCCC2)C2(N=C(c3ccccc3)OC2=O)C12CCCCC2)c1ccccc1` (stereo not given): the growth was 96%. Turning to `Cc1cc(-c2ccc(N=Nc3c(C)nn(-c4ccc(S(=O)(=O)O)cc4)c3O)c(C)c2)ccc1N=Nc1ccc(O)c(C(=O)O)c1`, the growth is 107%.

On to `O=S(=O)(O)c1ccc2cc(O)ccc2c1`, for which the growth was 99.2%.

As to `O=C1C2=C(Nc3cc(Cl)ccc3N2)OC1c1c[nH]c2ccc(COc3ccccc3)cc12` (stereo not given), the growth is 64.7%. On the same count and under the same terms, in the case of `Oc1cccnc1CN1CCOCC1` it was 98.3% and 102%; in that of `CC(NC(=O)CCl)c1ccccc1` (stereo not given), 106%. The same measure, in the same setting: in the case of `Nc1nc(N)c2cc(S(=O)(=O)c3ccccc3)ccc2n1` it was 43.6% and 41.5%; in that of `O=C(O)c1cc(=O)[nH]c(=O)[nH]1`, 89.8% and 97.5%. As for `Cn1c(-c2ccccc2)cc(=O)cc1-c1ccccc1`, the growth was 97%. Consider `C=CCN1C(=O)c2ccccc2C1=O`, for which the growth was 102%. Regarding `CC(C)(C)C1CCC(=NO)CC1` (stereo not given), the growth is 106%.

For the compound `Cc1ccc(NC(=S)N/C=C(\c2ccccc2)S(=O)Cc2ccccc2)c(C)c1` (stereo not given), the growth is 94.8%. On the same count and under the same terms, in the case of `COc1cc(Cl)ccc1C` it was 85.6%; in that of `CCOC(=O)c1csc(N)n1`, 87.1% and 101%; in that of `S=c1ccc2ccccc2[nH]1`, 96.8% and 96.2%.

Still in this test, the particulars now being: 100 µM.
With `CS/C(=C\c1ccc(C(=O)c2ccc(C)cc2)n1C)S(C)=O` (stereo not given), the growth is 103%.
